Results filed as inconclusive are left out. Entries that show only a call come without a potency. Activity calls are given as the source filed them. The call rests on the fitted dose curve; in most records, active means well fitted cell-killing curve with a large enough effect; inconclusive means small, poorly fitted or top-dose-only effect; inactive means flat fitted curve, though single readings scatter.
Assay: Quantitative highthroughput screen to assess conditional lethalithy of NOMO1 cells grown in RPMI1640 with untreated serum (RPMI+s) (AID 1963876); further: nearly all actives have a fitted effect of over 35% in size
Settings: NOMO1 AML cells in RPMI+serum, CellTiter-Glo viability, 48 h; series mostly up to 45.8 µM
From the text: Assay Provider: Jason Cantor Ph.D.
Department of Biochemistry
University of Wisconsin-Madison, Madison, WI, USA
Chemical screening studies have identified drug sensitivities across hundreds of cancer cell lines but most putative therapeutics fail to translate. Discovery and development of drug candidates in models that more accurately reflect nutrient levels in human blood is a major challenge. Here we performed high-throughput screens in conventional versus Human Plasma-Like Medium (HPLM) to identify compounds that were "missed" when screening using the artificial culture condition. Sets of conditional anticancer compounds spanned phases of clinical development and included non-oncology drugs were assessed. […] We also traced conditional phenotypes for several chemotherapeutics to availability of HPLM-specific metabolites and confirmed others for compounds whose reported targets are encoded by nonessential genes. Our findings establish generalizable strategies for exploiting conditional lethality in HPLM to reveal therapeutic candidates and mechanisms of action in cancer cells.
Described herein are the results of each viability screens against three cell lines: NOMO1 (an acute myeloid leukemia cell line); P12-Ichikawa (a T-cell acute lymphoblastic leukemia); and SEM (a B-cell ALL). Each assay was screened using 3 different cell culture media: homemade human plasma-Like medium with 10% dialyzed fetal bovine serum (HPLM+ds); RPMI1640 with 10% untreated FBS and 5mM glucose (RPMI+s); and RPMI1640 with 10% dialyzed fetal bovine serum and 5 mM glucose (RPMI+ds).
PROTOCOL TABLE (as described by Inglese J, Shamu CE and Guy RK. 2007)
SEQUENCE No. (e.g., 1, 2, 3, etc.); […] (e.g., Cells, Incubation, Reagent, etc.); VALUE and DESCRIPTION.
1; Cells; 5 uL; white, solid bottom 1536-well Greiner assay plate.
2; Compounds; 23 nL; Kalypsis pin tool (Wako USA) equipped with a 1536-well pin head to transfer to the assay plates.
3; Incubation; 48 hours; 37C incubation.
4; Reagent; 3 uL; CellTiter Glo (Promega).
5; Incubation; 5 min, room temperature
6; Detection; Luminescence, Viewlux PerkinElmer.
NOTES (numbers refer to Sequence numbers above)
1. Briefly, 5 ul of cell reagent was dispensed using a Multidrop Combi Dispenser. The NOMO1 and SEM cells were plated at 500 cells/well and the P12-Ichikawa line at 1000 cells/well.
2. After seeding the cells, 23 nL of MIPE 4.1 library compounds (in DMSO) were added to each plate using a Kalypsys 1536 Pintool dispenser. Bortezomib at final concentration of […] and DMSO were added to each plate as positive and negative controls respectively. For each screen, MIPE 4.1 compounds were added over an eleven-point concentration range […] in 3-fold dilutions.
3. Each plate was covered with a stainless steel gasketed lid to prevent evaporation and incubated for 48 hour at 37C, 95% relative humidity, and 5% CO2.
4-5. Three microliter CellTilter-GloTM luminescent substrate mix (Promega) reagent was added to the assay plate and incubated at room temperature for 5 min.
6. The luminescence signal was measured using a ViewLux (PerkinElmer) multiplate reader with a 2 second exposure time per plate. Data for each compound were normalized as percent viability such that measurements for DMSO and the empty well controls in each plate were defined as 100% and 0%, respectively.
With `CCCc1nc2c(C)cc(-c3nc4ccccc4n3C)cc2n1Cc1ccc(-c2ccccc2C(=O)O)cc1` the Potency was “inactive”.
In the case of `CCCCCCCCCCCC1=C(O)C(=O)C=C(O)C1=O`, the Potency was 0.332 µM (active).
In the case of `CC(C)C[C@H](NC(=O)[C@H](Cc1ccccc1)NC(=O)c1cnccn1)B(O)O`, the Potency was 0.0469 µM (active).
For `CCc1ccc(OCc2ccccc2C(=O)Nc2ccc3nc(C)cc(N)c3c2)cc1`, the Potency was 9.35 µM (active).
With `Cc1[nH]c(C=C2C(=O)Nc3ccccc32)c(C)c1CCC(=O)O` the Potency was 14.8 µM (active).
In the case of `O=C(O)CCC1CCC(c2cc(F)ccc2F)(S(=O)(=O)c2ccc(Cl)cc2)CC1` (stereo not given), the Potency was 1.48 µM (active).
In the case of `NC(=O)NO`, the Potency was 4.69 µM (active).
In the case of `C[C@@H]1COCCN1c1cc(C2(S(C)(=N)=O)CC2)nc(-c2ccnc3[nH]ccc23)n1` (stereo not given in full), the Potency was 4.67 µM (active).
For `C[C@]12CC[C@H](O)CC1=CC[C@@H]1[C@H]2CC[C@]2(C)C(c3cccnc3)=CC[C@H]12`, the Potency was “inactive”.
In the case of `NC1CCC(Nc2nc(Nc3ccc(C(=O)N4CCCCC4)cc3)c3ncn(-c4cccc(F)c4)c3n2)CC1` (stereo not given), the Potency was “inactive”.
For `COC(=O)[C@H](CCCN=C(N)N)NS(=O)(=O)c1ccc(C)cc1`, the Potency was “inactive”.
In the case of `COc1ccc(-n2c(C)c([N+](=O)[O-])c3ccc(O)cc32)cc1`, the Potency was “inactive”.
In the case of `Oc1cccc(-c2nc(N3CCOCC3)c3oc4ncccc4c3n2)c1`, the Potency was “inactive”.
With `Cc1cc2c(F)c(Oc3ncnn4cc(OC[C@@H](C)O)c(C)c34)ccc2[nH]1` the Potency was “inactive”.
For `O=C1CCC[C@@H]2[C@H]3CCC[N+]4([O-])CCC[C@@H](CN12)[C@@H]34` (stereo not given in full), the Potency was 8.33 µM (active).
With `COc1cc2c(cc1OC)CN(CCc1ccc(NC(=O)c3cccc4c(=O)c5cccc(OC)c5[nH]c34)cc1)CC2` the Potency was 4.69 µM (active).
With `Nc1ccn([C@@H]2C(F)=C(CO)[C@@H](O)[C@H]2O)c(=O)n1` the Potency was 5.24 µM (active).
For `CCC(C)(Oc1ccc(C2(c3ccc(OC(C)(CC)C(=O)O)cc3)CCCCC2)cc1)C(=O)O` (stereo not given), the Potency was “inactive”.
In the case of `COCCCOc1ccnc(CS(=O)c2nc3ccccc3[nH]2)c1C` (stereo not given), the Potency was “inactive”.
With `Cc1c(C)n(Cc2ccc(-c3ccccc3C(=O)O)cc2)c2ccc(C(=O)N[C@@H](C)c3ccc([N+](=O)[O-])cc3)cc12` the Potency was 9.35 µM (active).
For `Cc1ccc(-n2[nH]c(C)c(N=Nc3cccc(-c4cccc(C(=O)O)c4)c3O)c2=O)cc1C`, the Potency was “inactive”.
In the case of `CC(=O)N1CCN(c2ccc(OC[C@H]3CO[C@](Cn4ccnc4)(c4ccc(Cl)cc4Cl)O3)cc2)CC1`, the Potency was “inactive”.
With `C[N+]1(C)[C@@H]2C[C@@H](OC(=O)C(O)(c3cccs3)c3cccs3)C[C@H]1[C@@H]1O[C@@H]12` the Potency was “inactive”.
In the case of `COc1ncc(-c2ccc3c(Nc4cc(Oc5cc(F)cc(F)c5)cc(C(=O)O)c4)c(S(=O)(=O)NC4CC4)cnc3c2)c(OC)n1`, the Potency was “inactive”.
With `Cc1cc(Nc2ncnc3ccc(-c4ccc(CNCCS(C)(=O)=O)o4)cc23)ccc1Oc1ccn2ncnc2c1` the Potency was 0.935 µM (active).
In the case of `COc1cc(Nc2ncc(F)c(Nc3ccc4c(n3)N(COP(=O)(O)O)C(=O)C(C)(C)O4)n2)cc(OC)c1OC`, the Potency was “inactive”.
In the case of `Cn1cc(-c2cnn3c(N)c(Br)c([C@H]4CCCNC4)nc23)cn1`, the Potency was 2.09 µM (active).
With `CC1(C)CCC[C@@]2(C)[C@@H]1CC[C@@]1(C)OC(=O)C[C@H]21` the Potency was “inactive”.
In the case of `COC(=O)N1CCN(Cc2cccc(NC(=O)Nc3ccc(C)nc3)c2F)CC1`, the Potency was “inactive”.
With `CNC(=O)Nc1ccc(-c2nc(N3CC4CCC(C3)O4)c3cnn(C4CCC5(CC4)OCCO5)c3n2)cc1` the Potency was 0.059 µM (active).
In the case of `C[C@H]1c2cccc(O)c2C(O)=C2C(=O)[C@]3(O)C(O)=C(C(N)=O)C(=O)[C@@H](N(C)C)[C@@H]3[C@@H](O)[C@@H]21`, the Potency was “inactive”.
In the case of `CCOC(=O)[C@H](CCc1ccccc1)N[C@H]1CS[C@H](c2cccs2)CN(CC(=O)O)C1=O`, the Potency was 10.5 µM (active).
With `CCN1CCCC1CNC(=O)c1cc(S(N)(=O)=O)ccc1OC` (stereo not given) the Potency was “inactive”.
With `NC(=O)c1cccc(N)c1` the Potency was “inactive”.
For `C=CC(=O)Nc1cccc(Nc2nc(NC3CCC(N(C)C)CC3)nc3c2ncn3C(C)C)c1` (stereo not given), the Potency was 2.96 µM (active).
In the case of `C=CC(=O)Nc1cc2c(Nc3ccc(F)c(Cl)c3)ncnc2cc1OCCCN1CCOCC1`, the Potency was “inactive”.
For `CCCCCCCCCCCCCCCCCCCCCCO`, the Potency was “inactive”.
With `CO[C@@H]1COCC[C@@H]1N[C@@H]1CC[C@@](C(=O)N2CCc3ncc(C(F)(F)F)cc3C2)(C(C)C)C1` the Potency was “inactive”.
In the case of `NNC(=O)c1ccncc1`, the Potency was “inactive”.
With `Cc1ccccc1-n1c(Cn2nc(-c3cccc(O)c3)c3c(N)ncnc32)nc2cccc(C)c2c1=O` the Potency was 1.18 µM (active).

Source: PubChem BioAssay (NCATS)
Potency means the concentration at half of the fitted maximal effect.
